29 compounds from PubChem BioAssay (EPA / NIEHS) can be followed below.

The structures appear in SMILES notation. Results filed as inconclusive are left out. Activity calls are given as the source filed them. Rule for the calls: active = hit-call score of the fitted dose curve at least 0.9, where 1 is the maximum; inconclusive = response in the unintended direction; inactive = score below 0.9.

Sequence of Bile acid receptor (Homo sapiens) (Q96RI1 whole entry, looked up): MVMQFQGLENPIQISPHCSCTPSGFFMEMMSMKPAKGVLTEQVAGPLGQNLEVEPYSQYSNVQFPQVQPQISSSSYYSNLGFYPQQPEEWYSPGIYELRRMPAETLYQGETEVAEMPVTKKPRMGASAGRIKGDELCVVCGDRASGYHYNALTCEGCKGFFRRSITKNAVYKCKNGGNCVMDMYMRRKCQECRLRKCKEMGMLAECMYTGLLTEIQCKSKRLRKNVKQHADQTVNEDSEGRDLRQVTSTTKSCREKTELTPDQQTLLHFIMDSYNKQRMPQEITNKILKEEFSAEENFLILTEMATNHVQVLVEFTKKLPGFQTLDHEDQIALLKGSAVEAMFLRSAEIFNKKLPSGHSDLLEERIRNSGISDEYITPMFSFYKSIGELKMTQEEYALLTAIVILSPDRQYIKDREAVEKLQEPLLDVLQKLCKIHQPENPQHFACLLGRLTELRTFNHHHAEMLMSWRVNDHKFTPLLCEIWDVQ
Sequence of Retinoic acid receptor RXR-alpha (Homo sapiens) (P19793 whole entry, looked up): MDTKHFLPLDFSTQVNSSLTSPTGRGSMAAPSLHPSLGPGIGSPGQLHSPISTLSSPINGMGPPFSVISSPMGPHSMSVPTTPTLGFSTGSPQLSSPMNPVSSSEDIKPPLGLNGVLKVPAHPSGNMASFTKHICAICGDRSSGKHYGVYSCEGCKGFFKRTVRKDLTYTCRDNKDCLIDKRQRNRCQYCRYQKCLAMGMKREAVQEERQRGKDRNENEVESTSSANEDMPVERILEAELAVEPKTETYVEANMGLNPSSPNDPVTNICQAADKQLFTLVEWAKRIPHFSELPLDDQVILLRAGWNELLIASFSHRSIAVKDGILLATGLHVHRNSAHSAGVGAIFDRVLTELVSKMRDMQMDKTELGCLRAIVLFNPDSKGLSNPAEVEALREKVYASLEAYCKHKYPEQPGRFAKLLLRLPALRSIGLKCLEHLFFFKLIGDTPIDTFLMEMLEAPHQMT
Sequence of Peroxisome proliferator-activated receptor gamma (Homo sapiens) (P37231 whole entry, looked up, the tested form may be a part): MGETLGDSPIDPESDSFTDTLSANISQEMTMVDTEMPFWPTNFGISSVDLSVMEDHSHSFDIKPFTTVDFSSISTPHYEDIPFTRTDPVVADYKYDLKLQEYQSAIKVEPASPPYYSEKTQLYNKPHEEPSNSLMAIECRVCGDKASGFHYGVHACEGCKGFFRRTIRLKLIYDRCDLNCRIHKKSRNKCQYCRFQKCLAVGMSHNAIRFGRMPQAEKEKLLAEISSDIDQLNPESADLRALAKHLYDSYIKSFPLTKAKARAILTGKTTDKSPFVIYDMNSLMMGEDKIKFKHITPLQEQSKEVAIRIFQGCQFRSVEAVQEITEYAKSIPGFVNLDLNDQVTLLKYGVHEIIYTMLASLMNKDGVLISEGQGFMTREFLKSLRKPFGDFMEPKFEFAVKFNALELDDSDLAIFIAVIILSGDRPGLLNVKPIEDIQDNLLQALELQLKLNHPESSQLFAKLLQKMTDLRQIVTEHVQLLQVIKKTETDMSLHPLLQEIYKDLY

The target of one assay is Bile acid receptor (Homo sapiens) (UniProt Q96RI1). The assay is described as follows: OT_FXR_FXRSRC1_1440: Odyssey Thera (OT) 24-hour HEK293T Protein-Complementation Assay for Farnesoid X receptor/SRC-1 Co-activator (AID 2283384). In outline:
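Single endpoint, analysed for increased fluorescence against DMSO controls. HEK293T cells carrying FXR and SRC-1 linked to complementary reporter halves were exposed to chemicals for 24 h before reading.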
For the compound `O=C(O)c1ccc([N+](=O)[O-])cc1`, the compound was classed as inactive.
Regarding `COc1cc(C(C)(C)C)c(O)c(C(C)(C)C)c1`, the compound was called inactive.
As for `CC(C)=CCCC(C)CC=O` (configuration not stated), the compound was classed as inactive.

A further assay addresses Retinoic acid receptor RXR-alpha (Homo sapiens) (UniProt P19793). Nature of the assay: OT_NURR1_NURR1RXRa_0480: Odyssey Thera (OT) 8-hour HEK293T Protein Complementation Assay for Nurr1/retinoid X receptor (RXR) (AID 2283385). In outline:
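Gain in fluorescent complementation signal over DMSO, measured 8 hours after chemical dosing of human kidney HEK293T cells, indicated enhanced Nurr1–RXRα association.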
As to `CC(C)CCCCCCCOC(=O)c1ccc(C(=O)OCCCCCCCC(C)C)c(C(=O)OCCCCCCCC(C)C)c1`, the outcome was inactive.
Still for that read-out and setting: then `CCCCCCCCCCCCCCCCCC(=O)OCC(CC)CCCC` (configuration not stated), with “inactive”; and `CCCCCCCCCCCCCCCC(=O)O`, with “inactive”; and `COc1c(Cl)c(Cl)c(Cl)c(Cl)c1Cl`, with “inactive”.
For the compound `NCCCCCCN`, the compound was classed as inactive.
`CC(C)=CCC[C@](C)(O)[C@@H]1CC=C(C)CC1`: the result was inactive.
Same read-out and setting: with `O=C(O)c1ccc([N+](=O)[O-])cc1` the entry was “inactive”; with `C=CCOc1nc(OCC=C)nc(OCC=C)n1`, “inactive”.
Turning to `CCCCCC(CO)CCC` (configuration not stated), the outcome was inactive.
With `CCCCCCCCCCN`, the AC50 (as a rule, the concentration at which the activity in the assay is half-maximal) was 59.8 µM (active).
`C=CC[N+](C)(C)CC=C`: the call was inactive.
For the compound `O=c1cc(-c2ccccc2)oc2cc(O)cc(O)c12`, the result was inactive.
For `CC1=CC(=O)NS(=O)(=O)O1`, the compound was classed as inactive.
Regarding `CCCCCOC(=O)CCC`, the call was inactive.
The same measure, in the same setting: then `c1ccc2[nH]ccc2c1`, with “inactive”.
Regarding `CC(C)=CCCC(C)CC=O` (configuration not stated), the result was inactive.
Turning to `Cc1ccc(O)c(C(C)(C)C)c1`, the AC50 was 50 µM (active).
Consider `CCCCC(CC)COC(=O)/C=C\C(=O)OCC(CC)CCCC` (configuration not stated), for which the concentration at half-maximal activity (AC50) is 7.85 µM (active).
For `CCCC1CCC(=O)O1` (configuration not stated), the result was inactive.
For `CC1(C)[C@@H]2CC[C@@]1(C)[C@H](O)C2`, the compound was called inactive.
Same read-out and setting: then `C=O`, with “inactive”; and `C[Si](O[Si](C)(C)C)O[Si](C)(C)C`, with “inactive”.
As to `CCCCCCCCCCCCN`, the AC50 was 11 µM (active).
As to `OC1OC[C@@H](O)[C@H](O)[C@H]1O` (some centres not stated), the result was inactive.
`NC(=O)NC1NC(=O)NC1=O` (configuration not stated): the call was inactive.
For the compound `C=CC(C)(O)CCC=C(C)CCC=C(C)C` (configuration not stated), the call was inactive.
Still for that read-out and setting: then `O=C[C@@H](O)[C@H](O)[C@H](O)CO`, with “inactive”; and `O=C1C(c2[nH]c3ccc(S(=O)(=O)O)cc3c2O)=Nc2ccc(S(=O)(=O)O)cc21`, with “inactive”.

For another assay the target is unchanged. Nature of the assay: OT_NURR1_NURR1RXRa_1440: Odyssey Thera (OT) 24-hour HEK293T Protein Complementation Assay for Nurr1/retinoid X receptor (RXR) (AID 2283386). In outline:
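Cell-based binding reporter: HEK293T cells, 24 h exposure, fluorescence-detected fragment complementation, DMSO as baseline.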
Take `CC(C)CCCCCCCOC(=O)c1ccc(C(=O)OCCCCCCCC(C)C)c(C(=O)OCCCCCCCC(C)C)c1`: the outcome was inactive.
Turning to `CCCCCCCCCCCCCCCCCC(=O)OCC(CC)CCCC` (configuration not stated), the compound was classed as inactive.
Regarding `CCCCCCCCCCCCCCCC(=O)O`, the compound was called inactive.
Take `CC(C)=CCC[C@](C)(O)[C@@H]1CC=C(C)CC1`: the compound was classed as inactive.
Consider `C=CCOc1nc(OCC=C)nc(OCC=C)n1`, for which the call was inactive.
Take `CCCCCC(CO)CCC` (configuration not stated): the compound was classed as inactive.
As for `CCCCCCCCCCN`, the AC50 was 78.2 µM (active).
Regarding `C=CC[N+](C)(C)CC=C`, the call was inactive.
`O=c1cc(-c2ccccc2)oc2cc(O)cc(O)c12`: the outcome was inactive.
In the case of `CC1=CC(=O)NS(=O)(=O)O1`, the compound was classed as inactive.
In the case of `c1ccc2[nH]ccc2c1`, the result was inactive.
On to `Cc1ccc(O)c(C(C)(C)C)c1`, for which the call was inactive.
With `CCCCC(CC)COC(=O)/C=C\C(=O)OCC(CC)CCCC` (configuration not stated), the AC50 is 50 µM (active).
Regarding `CC1(C)[C@@H]2CC[C@@]1(C)[C@H](O)C2`, the compound was called inactive.
As for `C=O`, the result was inactive.
On to `C[Si](O[Si](C)(C)C)O[Si](C)(C)C`, for which the compound was called inactive.
`CCCCCCCCCCCCN`: the AC50 was 10.6 µM (active).
As to `OC1OC[C@@H](O)[C@H](O)[C@H]1O` (some centres not stated), the outcome was inactive.
On to `NC(=O)NC1NC(=O)NC1=O` (configuration not stated), for which the result was inactive.
Take `C=CC(C)(O)CCC=C(C)CCC=C(C)C` (configuration not stated): the AC50 was 50 µM (active).
For `O=C[C@@H](O)[C@H](O)[C@H](O)CO`, the compound was called inactive.
For `O=C1C(c2[nH]c3ccc(S(=O)(=O)O)cc3c2O)=Nc2ccc(S(=O)(=O)O)cc21`, the result was inactive.

A further assay deals with Peroxisome proliferator-activated receptor gamma (Homo sapiens) (UniProt P37231). Nature of the assay: OT_PPARg_PPARgSRC1_0480: Odyssey Thera (OT) 8-hour Protein-Complementation Assay for Peroxisome Proliferator-activated Receptor Gamma / SRC-1 Co-activator (AID 2283387). In outline:
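Read-out: 488 nm N/C fluorescence ratio from complemented Venus YFP fragments, ≥350 cells per image, gain-of-signal fitted against DMSO baseline. Fusions of PPARg/SRC-1 with IFP1/IFP2 expressed transiently in HEK293T; compounds applied 8 h.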
As for `CC(C)CCCCCCCOC(=O)c1ccc(C(=O)OCCCCCCCC(C)C)c(C(=O)OCCCCCCCC(C)C)c1`, the outcome was inactive.
For the compound `CCCCCCCCCCCCCCCCCC(=O)OCC(CC)CCCC` (configuration not stated), the result was inactive.
As for `CCCCCCCCCCCCCCCC(=O)O`, the compound was called inactive.
On the same count and under the same terms, then `NCCCCCCN`, with “inactive”; and `CC(C)=CCC[C@](C)(O)[C@@H]1CC=C(C)CC1`, with “inactive”.
Same read-out and setting: then `C=CCOc1nc(OCC=C)nc(OCC=C)n1`, with “inactive”.
As to `CCCCCC(CO)CCC` (configuration not stated), the outcome was inactive.
`COc1cc(C(C)(C)C)c(O)c(C(C)(C)C)c1`: the outcome was inactive.
For `C=CC[N+](C)(C)CC=C`, the compound was called inactive.
As to `O=c1cc(-c2ccccc2)oc2cc(O)cc(O)c12`, the outcome was inactive.
For `CC1=CC(=O)NS(=O)(=O)O1`, the outcome was inactive.
Same read-out and setting: with `CCCCCOC(=O)CCC` the entry was “inactive”.
As for `c1ccc2[nH]ccc2c1`, the outcome was inactive.
Still for that read-out and setting: with `CC(C)=CCCC(C)CC=O` (configuration not stated) the entry was “inactive”; with `Cc1ccc(O)c(C(C)(C)C)c1`, “inactive”; with `CCCCC(CC)COC(=O)/C=C\C(=O)OCC(CC)CCCC` (configuration not stated), “inactive”.
For `CCCC1CCC(=O)O1` (configuration not stated), the outcome was inactive.
Still for that read-out and setting: with `C=O` the entry was “inactive”.
`C[Si](O[Si](C)(C)C)O[Si](C)(C)C`: the compound was classed as inactive.
Consider `CCCCCCCCCCCCN`, for which the compound was classed as inactive.
Regarding `OC1OC[C@@H](O)[C@H](O)[C@H]1O` (some centres not stated), the compound was called inactive.
As for `NC(=O)NC1NC(=O)NC1=O` (configuration not stated), the compound was called inactive.
For the compound `O=C[C@@H](O)[C@H](O)[C@H](O)CO`, the compound was classed as inactive.
Regarding `O=C1C(c2[nH]c3ccc(S(=O)(=O)O)cc3c2O)=Nc2ccc(S(=O)(=O)O)cc21`, the result was inactive.

The target is the same in the next assay. The assay is described as follows: OT_PPARg_PPARgSRC1_1440: Odyssey Thera (OT) 24-hour Protein-Complementation Assay for Peroxisome Proliferator-activated Receptor Gamma/ SRC-1 Co-activator (AID 2283388). The essentials:
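HEK293T transiently transfected with PPARg/SRC-1 split-Venus YFP fusions 48 h before dosing, then treated 24 h at 37C. Fixed cells imaged; nuclear/cytoplasmic 488 nm fluorescence ratio, gain of signal versus DMSO.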
Consider `CC(C)CCCCCCCOC(=O)c1ccc(C(=O)OCCCCCCCC(C)C)c(C(=O)OCCCCCCCC(C)C)c1`, for which the compound was called inactive.
As for `CCCCCCCCCCCCCCCCCC(=O)OCC(CC)CCCC` (configuration not stated), the call was inactive.
Take `CCCCCCCCCCCCCCCC(=O)O`: the compound was classed as inactive.
For the compound `NCCCCCCN`, the outcome was inactive.
Same read-out and setting: then `CC(C)=CCC[C@](C)(O)[C@@H]1CC=C(C)CC1`, with “inactive”; and `C=CCOc1nc(OCC=C)nc(OCC=C)n1`, with “inactive”; and `CCCCCC(CO)CCC` (configuration not stated), with “inactive”.
For the compound `COc1cc(C(C)(C)C)c(O)c(C(C)(C)C)c1`, the call was inactive.
`C=CC[N+](C)(C)CC=C`: the outcome was inactive.
Still for that read-out and setting: with `O=c1cc(-c2ccccc2)oc2cc(O)cc(O)c12` the entry was “inactive”.
With `CC1=CC(=O)NS(=O)(=O)O1`, the compound was called inactive.
With `CCCCCOC(=O)CCC`, the outcome was inactive.
With `c1ccc2[nH]ccc2c1`, the outcome was inactive.
On the same count and under the same terms, then `CC(C)=CCCC(C)CC=O` (configuration not stated), with “inactive”.
The same measure, in the same setting: with `Cc1ccc(O)c(C(C)(C)C)c1` the entry was “inactive”; with `CCCCC(CC)COC(=O)/C=C\C(=O)OCC(CC)CCCC` (configuration not stated), “inactive”; with `CCCC1CCC(=O)O1` (configuration not stated), “inactive”.
Turning to `C=O`, the compound was classed as inactive.
Same read-out and setting: then `C[Si](O[Si](C)(C)C)O[Si](C)(C)C`, with “inactive”; and `CCCCCCCCCCCCN`, with “inactive”; and `OC1OC[C@@H](O)[C@H](O)[C@H]1O` (some centres not stated), with “inactive”.
For `NC(=O)NC1NC(=O)NC1=O` (configuration not stated), the call was inactive.
For the compound `C=CC(C)(O)CCC=C(C)CCC=C(C)C` (configuration not stated), the compound was classed as inactive.
For `O=C[C@@H](O)[C@H](O)[C@H](O)CO`, the outcome was inactive.
With `O=C1C(c2[nH]c3ccc(S(=O)(=O)O)cc3c2O)=Nc2ccc(S(=O)(=O)O)cc21`, the call was inactive.
